Laboratory results taken from PubChem BioAssay.
Unmarked numbers belong to inactive results. For part of these data: Measured potencies and affinities stand elsewhere. Active and inactive are the calls of the source. Unless noted, no rule for the calls is given here.

Assays:
[1] = antimalarial activity against Dd2 strain (AID 2302;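 active = growth inhibition above 50% at the single 2 µM test dose, taken to imply half-maximal potency below 2 µM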;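 also: 0% = DMSO untreated growth and 100% = chloroquine plus artemisinin killed control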); conditions: P. falciparum Dd2 in RBCs, LDH growth readout, 72 h; at 2 µM; stronger effect = higher value
[2] = HepG2 cytotoxicity, primary screen, cytotoxicity control for P. falciparum antimalarial project, cell-based, ATP luminescence (AID 2303;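 active = inhibition above 50%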;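 also: 0% = DMSO wells and 100% = digitonin-killed cells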); conditions: HepG2 viability, 24-48 h, at 10 µM, stronger effect = higher value
[3] = target: L-lactate dehydrogenase (Plasmodium falciparum (isolate CDC / Honduras)) (UniProt Q27743); assay: PfLDH activity inhibition – cell lysate, 3D7 strain, counter-screen for P. falciparum growth inhibition project (AID 2304);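 also: 0% = vehicle and 100% = reference inhibitor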; conditions: P. falciparum 3D7 crude extract, LDH APAD/NBT absorbance; at 2 µM; stronger effect = higher value
[4] = inhibition of 3D7 malaria parasite growth – strain 3D7 (AID 2306);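 also: 0% = DMSO wells and 100% = chloroquine plus artemisinin control wells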; conditions: P. falciparum 3D7 erythrocytic growth, LDH absorbance, 72 h; at 2 µM; stronger effect = higher value
[5] = target: Calcium-dependent protein kinase 1 (Plasmodium falciparum (isolate 3D7)) (UniProt P62344); assay: PfCDPK1 kinase inhibitors, biochemical, TCAMS library (AID 1159585; cut-off not given, nearly all actives have IC50 up to about 0.98 µM;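 also: inhibitors leave more ATP so luminescence rises with inhibition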); conditions: recombinant PfCDPK1, Kinase-Glo ATP depletion luminescence
[6] = target: Plasmodium falciparum protein kinase 6 (PK6, PF3D7_1337100) (UniProt Q8IDW1); assay: PfPK6 kinase inhibitors, biochemical, TCAMS library (AID 1159586); conditions: recombinant PfPK6, Kinase-Glo ATP depletion luminescence
[7] = target: Protein kinase 7 (PK7), Plasmodium falciparum 3D7 (PF3D7_0213400) (UniProt Q7YTF7); assay: inhibition of Plasmodium PK7 catalytic activity – biochemical, TCAMS antimalarial set, Kinase-Glo luminescence (AID 1159587); conditions: recombinant PfPK7, Kinase-Glo ATP depletion luminescence
[8] = target: Calcium-dependent protein kinase 4 (Plasmodium falciparum (isolate 3D7)) (UniProt Q8IBS5); assay: PfCDPK4 kinase inhibitors, biochemical, TCAMS library (AID 1159588; cut-off not given, nearly all actives have IC50 up to about 0.91 µM); conditions: recombinant PfCDPK4, Kinase-Glo ATP depletion luminescence
Chain of Calcium-dependent protein kinase 4 (Plasmodium falciparum (isolate 3D7)) (Q8IBS5 whole entry, looked up): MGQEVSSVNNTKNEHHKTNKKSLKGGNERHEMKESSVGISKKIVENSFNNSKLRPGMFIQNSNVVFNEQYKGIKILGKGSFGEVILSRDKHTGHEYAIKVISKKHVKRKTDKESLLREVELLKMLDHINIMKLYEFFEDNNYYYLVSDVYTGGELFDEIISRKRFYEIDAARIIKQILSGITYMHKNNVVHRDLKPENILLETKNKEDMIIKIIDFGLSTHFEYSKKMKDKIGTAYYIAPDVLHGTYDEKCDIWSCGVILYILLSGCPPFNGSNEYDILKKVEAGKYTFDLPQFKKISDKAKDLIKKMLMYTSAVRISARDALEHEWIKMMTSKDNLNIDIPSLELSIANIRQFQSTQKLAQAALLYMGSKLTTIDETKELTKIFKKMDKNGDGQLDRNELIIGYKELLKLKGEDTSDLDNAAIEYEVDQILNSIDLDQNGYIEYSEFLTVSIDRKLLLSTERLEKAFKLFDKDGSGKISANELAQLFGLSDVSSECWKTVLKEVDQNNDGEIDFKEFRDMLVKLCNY

Chain of Plasmodium falciparum protein kinase 6 (PK6, PF3D7_1337100) (Q8IDW1 1-305): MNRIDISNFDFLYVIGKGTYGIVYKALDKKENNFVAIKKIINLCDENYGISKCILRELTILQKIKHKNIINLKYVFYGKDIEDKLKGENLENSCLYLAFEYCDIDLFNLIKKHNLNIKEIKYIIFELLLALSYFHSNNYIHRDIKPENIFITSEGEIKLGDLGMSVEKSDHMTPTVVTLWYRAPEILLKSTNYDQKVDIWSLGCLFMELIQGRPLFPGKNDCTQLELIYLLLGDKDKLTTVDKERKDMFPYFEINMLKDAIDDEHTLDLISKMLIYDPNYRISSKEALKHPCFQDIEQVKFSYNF
Chain of Protein kinase 7 (PK7), Plasmodium falciparum 3D7 (PF3D7_0213400) (Q7YTF7 1-343): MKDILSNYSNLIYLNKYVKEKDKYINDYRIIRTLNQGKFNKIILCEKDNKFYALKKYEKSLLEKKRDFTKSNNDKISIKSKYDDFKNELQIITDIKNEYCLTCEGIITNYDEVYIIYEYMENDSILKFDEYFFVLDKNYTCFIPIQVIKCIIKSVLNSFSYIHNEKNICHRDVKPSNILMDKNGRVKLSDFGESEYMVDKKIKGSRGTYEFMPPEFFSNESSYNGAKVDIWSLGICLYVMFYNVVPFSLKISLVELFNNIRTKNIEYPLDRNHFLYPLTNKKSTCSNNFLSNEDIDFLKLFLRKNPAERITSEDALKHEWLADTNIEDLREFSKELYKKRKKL
Chain of L-lactate dehydrogenase (Plasmodium falciparum (isolate CDC / Honduras)) (Q27743 whole entry, looked up): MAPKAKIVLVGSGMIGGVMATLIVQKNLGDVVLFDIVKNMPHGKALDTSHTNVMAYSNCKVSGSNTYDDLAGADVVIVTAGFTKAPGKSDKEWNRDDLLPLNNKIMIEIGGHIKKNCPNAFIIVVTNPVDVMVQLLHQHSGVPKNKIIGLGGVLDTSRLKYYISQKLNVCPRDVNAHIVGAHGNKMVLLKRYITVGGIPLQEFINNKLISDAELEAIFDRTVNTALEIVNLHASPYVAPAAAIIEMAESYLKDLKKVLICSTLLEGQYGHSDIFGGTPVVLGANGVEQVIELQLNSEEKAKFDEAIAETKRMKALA
Chain of Calcium-dependent protein kinase 1 (Plasmodium falciparum (isolate 3D7)) (P62344 whole entry, looked up): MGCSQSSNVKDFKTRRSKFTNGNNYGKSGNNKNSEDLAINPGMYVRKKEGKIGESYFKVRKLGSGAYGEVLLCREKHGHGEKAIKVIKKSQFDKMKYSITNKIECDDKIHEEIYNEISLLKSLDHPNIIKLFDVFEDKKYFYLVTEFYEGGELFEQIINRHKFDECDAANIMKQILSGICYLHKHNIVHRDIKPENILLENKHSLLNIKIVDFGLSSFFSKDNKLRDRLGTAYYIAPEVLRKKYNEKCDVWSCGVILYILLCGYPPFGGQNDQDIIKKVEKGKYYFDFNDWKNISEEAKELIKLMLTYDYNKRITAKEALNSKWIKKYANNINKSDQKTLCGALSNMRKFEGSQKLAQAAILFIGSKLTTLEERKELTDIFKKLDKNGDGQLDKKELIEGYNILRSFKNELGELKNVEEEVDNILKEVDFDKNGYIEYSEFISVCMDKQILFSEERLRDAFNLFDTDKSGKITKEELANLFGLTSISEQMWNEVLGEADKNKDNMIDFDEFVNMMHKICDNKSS

Compound | growth inhibition [1] | inhibition [2] | inhibition [3] [%] | growth inhibition [4] | outcome [5] | outcome [6] | outcome [7] | outcome [8]
COc1ccc2nccc(NC(=O)C3CCC(NCc4cnc(SC)c([N+](=O)[O-])c4)CC3)c2n1 (configuration not stated) | 44% | 8% | 5 | 89% (active) | inactive | inactive | inactive | inactive
COc1ccc(CNC(=O)Nc2cc3cc(-c4ccc(CN5CCCC5)cc4)ccc3n3c(C)nnc23)cc1 | 100% (active) | 100% (active) | -3 | 101% (active) | inactive | inactive | inactive | inactive
CS(=O)(=O)CCNc1nccc(N2CCc3ncnc(Nc4ccc(OCc5cccc(F)c5)c(Cl)c4)c3C2)n1 | 100% (active) | 8% | -4 | 101% (active) | inactive | inactive | inactive | inactive
Cc1cc(Cl)ccc1NC(=O)Nc1ccc2nccc(N3CCN(C)CC3)c2c1 | 74% (active) | -1% | 1 | 101% (active) | inactive | inactive | inactive | inactive
O=C(Nc1ccccc1Cl)N(Cc1cc(Cl)cc(Cl)c1)CC(O)COc1ccc(Cl)c(F)c1 (configuration not stated) | 17% | 0% | 4 | 93% (active) | inactive | inactive | inactive | inactive
CCCCC(=O)Nc1ccc(Nc2nc(C)cc(N3CCCC3)n2)cc1 | 67% (active) | 38% | 4 | 101% (active) | inactive | inactive | inactive | inactive
Nc1oc2c(CN3CCCCCC3)c(O)ccc2c(=O)c1-c1nc2ccccc2s1 | 99% (active) | 12% | 4 | 100% (active) | inactive | inactive | inactive | inactive
Cc1ccc2c(c1)NC[C@@]21CCN(C[C@@H](O)C2CCN(c3ccnc(Cl)c3)CC2)C[C@@H]1C | 69% (active) | 46% | -5 | 87% (active) | inactive | inactive | inactive | inactive
CN(C)c1ccc(CN2CCCCC(NC(=O)c3cc(-c4ccccc4F)cs3)C2)cc1 (configuration not stated) | 28% | 13% | 5 | 100% (active) | inactive | inactive | inactive | inactive
Nc1nc(N)c2c(Cl)c(N(Cc3ccccc3)Cc3ccccc3)ccc2n1 | 2% | 66% (active) | 2 | 96% (active) | inactive | inactive | inactive | inactive
CCc1c(CCNCCCCCCNCCc2ccc3c(c2C)OCO3)ccc2c1OCO2 | 7% | 59% (active) | 7 | 101% (active) | inactive | inactive | inactive | inactive
Cc1c(C(=O)[C@@H]2C[C@H]2CN2CCC(N3CCCCC3)CC2)sc2ccccc12 | 19% | 35% | -1 | 94% (active) | inactive | inactive | inactive | inactive
Cc1ccccc1C1CCN(C2CCC(NC(=O)c3ccc4c(c3)-c3nocc3C(C)O4)CC2)CC1 (configuration not stated) | 37% | 68% (active) | 4 | 88% (active) | inactive | inactive | inactive | inactive
O=C(NC1CCN(Cc2ccccc2)CC1)c1csc2nc(-c3ccc(Cl)cc3)cn12 | 14% | 19% | -10 | 98% (active) | inactive | inactive | inactive | inactive
O=C(Nc1ccc2c(c1)CCC2)c1ccc(N2CCN(c3ccncc3)CC2)cn1 | 58% (active) | 56% (active) | 2 | 99% (active) | inactive | inactive | inactive | inactive
CCOC(=O)c1cncc(/C=C/c2cc(C)cnc2N)c1 | 3% | 4% | -4 | 86% (active) | inactive | inactive | inactive | inactive
CN1C(=O)C(=O)N(CCCCCON=C(N)N)C1=S | 1% | 21% | -1 | 101% (active) | inactive | inactive | inactive | inactive
COc1ccc(-c2nc3c(N)nc(N)nc3nc2C(C)C)cc1 | -4% | 71% (active) | 6 | 96% (active) | inactive | inactive | inactive | inactive
CN(C)CCCOc1cccc(CCNCc2cccc(Oc3ccc(Cl)cc3)c2)c1 | 67% (active) | 72% (active) | -3 | 93% (active) | inactive | inactive | inactive | inactive
CO/C(=C\C=C\c1cc2cc(Cl)c(Cl)cc2[nH]1)C(=O)NC1C[C@H]2CC[C@@H](C1)N2C (some centres not stated) | 23% | 46% | -4 | 88% (active) | inactive | inactive | inactive | inactive

Compound | growth inhibition [1] | inhibition [2] | inhibition [3] [%] | growth inhibition [4] | outcome [5] | outcome [6] | outcome [7] | outcome [8]
CCNc1cc(C(=O)N[C@@H](Cc2ccccc2)[C@H](O)CNCc2cc(C#N)ccc2OC)cc(N2CCCC2=O)c1 | 51% (active) | -1% | -3 | 85% (active) | inactive | inactive | inactive | inactive
COc1ccc2nccc(NN=Cc3cccc(F)c3)c2c1 | 65% (active) | 13% | 2 | 102% (active) | inactive | inactive | inactive | inactive
CCCN(Cc1ccc(C)cc1)Cc1cc(=O)c2cc(Cl)ccc2[nH]1 | 91% (active) | 51% (active) | 4 | 86% (active) | inactive | inactive | inactive | inactive
O=C(NCCc1cccc(F)c1)c1cc(Br)cc(N2CCN(c3ccncc3)CC2)c1 | 86% (active) | 34% | 0 | 100% (active) | inactive | inactive | inactive | inactive
COc1ccc2ncc(F)c(CCN3CCC[C@H](CNCc4ccc5c(n4)NC(=O)CS5)C3)c2n1 | 34% | 16% | 3 | 96% (active) | inactive | inactive | inactive | inactive
Cc1cc(NC(=O)Nc2ccc(Oc3ccccc3)cc2)c2ccccc2n1 | 28% | 2% | 4 | 91% (active) | inactive | inactive | inactive | inactive
CC(C)(C)Nc1cc(C(=O)N[C@@H](Cc2ccccc2)[C@H](O)CNC2CCOCC2)cc(N2CCCCS2(=O)=O)c1 | 98% (active) | -5% | -1 | 99% (active) | inactive | inactive | inactive | inactive
O=C(Nc1ccc(F)cc1)c1nc2ccccc2nc1Cl | 62% (active) | 44% | -1 | 80% (active) | inactive | inactive | inactive | inactive
CC(=O)Nc1ccc(CNC2Cc3ccc(-c4ccc(Cl)c(Cl)c4)cc3C2)cc1 (configuration not stated) | 7% | 49% | -3 | 89% (active) | inactive | inactive | inactive | inactive
CC1CN(Cc2cccc(F)c2)CCN1c1ccc(NC(=O)c2ccc(F)cc2)cc1 (configuration not stated) | 92% (active) | -2% | -2 | 96% (active) | inactive | inactive | inactive | inactive
CCCCN(CCCC)Cc1cc2ccccc2cc1O | 98% (active) | 9% | -6 | 100% (active) | inactive | inactive | inactive | inactive
O=C(Nc1ccc(-c2ccc(-c3nc4ccc(C(F)(F)F)cc4[nH]3)cc2)cc1)Nc1ccc(F)c(F)c1F | 100% (active) | 39% | 3 | 99% (active) | inactive | inactive | inactive | inactive
COc1cccc(-c2csc(C(=O)NCC3CCN(Cc4ccc(C(C)C)cc4)C3)c2)c1 (configuration not stated) | 9% | 35% | 0 | 86% (active) | inactive | inactive | inactive | inactive
Cc1c(Cn2ncc(N3CCC(N)CC3)c(Cl)c2=O)cccc1NC(=O)Nc1ccc(-c2ccccc2)cc1 | 43% | 19% | -1 | 97% (active) | inactive | inactive | inactive | inactive
Cc1ccc2cc(NC(=O)CCCCCCCON3C(N)=NC(N)=NC34CCCCC4)ccc2n1 | 86% (active) | 6% | 3 | 98% (active) | inactive | inactive | inactive | inactive
CCNc1cc(C)nc(Nc2ccc(NC(=O)C3CCCC3)cc2)n1 | 69% (active) | 13% | 0 | 99% (active) | inactive | inactive | inactive | inactive
Oc1ccc(CCNCCCCNCCc2ccc(Cl)cc2)cc1O | -1% | 33% | -1 | 94% (active) | inactive | inactive | inactive | inactive
COc1cc2ccccc2c(OC)c1CCNCCCCNCCc1c(OC)cc2ccccc2c1OC | 30% | 100% (active) | 7 | 99% (active) | inactive | inactive | inactive | inactive
Nc1nc(N)c2c(ccc3c2ccn3Cc2ccc(-c3ccccc3)cc2)n1 | 93% (active) | 100% (active) | 4 | 98% (active) | inactive | inactive | inactive | inactive
